Assay results reported in PubChem BioAssay (NCI).
About 79,000 compounds went through this panel and 15% of them were active in at least one assay; those are over-represented in the sample as a whole. Values without a mark were called inactive. Activity calls are given as the source filed them. Cut-off read from the data, not from the text of the source: active = growth inhibition above about 70%; inactive = the rest.

Legend:
[1] = NCI Yeast Anticancer Drug Screen. Data for the rad50 strain (AID 155);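 note: 0% = growth of vehicle-only cultures of the same strain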; details: S. cerevisiae rad50 strain growth inhibition, hits give high values
Summary of the method: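 Vehicle-treated cultures provide the reference for the growth inhibition reported for compound-exposed, repair-deficient yeast.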

[2] = NCI Yeast Anticancer Drug Screen. Data for the mec2-1 strain (AID 157); details: S. cerevisiae mec2-1 strain, hits give high values
Summary of the method: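 Vehicle-treated cultures served as reference for growth inhibition of compound-exposed mec2-1 yeast.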

[3] = NCI Yeast Anticancer Drug Screen. Data for the sgs1 mgt1 strain (AID 161);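 note: 0% = growth of cultures given vehicle only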; details: S. cerevisiae sgs1 mgt1 strain, hits give high values
Summary of the method: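 Mutant yeast exposed to compound; growth scored against vehicle-only wells.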

[4] = NCI Yeast Anticancer Drug Screen. Data for the cln2 rad14 strain (AID 165);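 note: 0% = growth equal to vehicle treated cultures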; details: S. cerevisiae cln2 rad14 strain, hits give high values
Summary of the method: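 Each compound was tested on cln2 rad14 yeast. Inhibition of growth was calculated against vehicle-exposed controls.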

[5] = NCI Yeast Anticancer Drug Screen. Data for the bub3 strain (AID 167); details: S. cerevisiae bub3 mutant strain, hits give high values
Summary of the method: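 Mutant yeast screening strain plus compound; vehicle-treated cultures serve as the 0% inhibition reference.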

[6] = NCI Yeast Anticancer Drug Screen. Data for the mlh1 rad18 strain (AID 175); details: S. cerevisiae mlh1 rad18 strain growth inhibition, hits give high values
Summary of the method: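 Vehicle-treated cultures served as the reference for growth inhibition in a yeast strain carrying DNA damage repair alterations exposed to each compound.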

[7] = at 5.0 µM (retest, dose inferred, filed as 0.5)
[8] = at 50.0 µM (retest, dose inferred, filed as 5.0)

Compound	growth inhibition [1, 7]	growth inhibition [1, 8]	growth inhibition ([1]; at 50.0 µM)	growth inhibition [2, 7]	growth inhibition [2, 8]	growth inhibition ([2]; at 50.0 µM)	growth inhibition [3, 7]	growth inhibition [3, 8]	growth inhibition ([3]; at 50.0 µM)	growth inhibition [4, 7]	growth inhibition [4, 8]	growth inhibition ([4]; at 50.0 µM)	growth inhibition [5, 7]	growth inhibition [5, 8]	growth inhibition ([5]; at 50.0 µM)	growth inhibition [6, 7]	growth inhibition [6, 8]	growth inhibition ([6]; at 50.0 µM)
O=[N+]([O-])c1cccc2nc3ccccc3c(NCCNCCO)c12	89% (active)	98% (active)	75.3% (active)	95% (active)	99% (active)	51.2%	90% (active)	99% (active)	80.2% (active)	75% (active)	98% (active)	76.8% (active)	42%	99% (active)	10.6%	89% (active)	98% (active)	88% (active)
N#C/C(=C\c1cccnc1)c1csc2ccccc12	2%	86% (active)	95.3% (active)	8%	91% (active)	88.8% (active)	2%	85% (active)	75.2% (active)	1%	83% (active)	73% (active)	1%	83% (active)	94.2% (active)	-5%	88% (active)	94.4% (active)
O=[N+]([O-])c1ccc(C(Cl)Cc2ccc(Cl)cc2)cc1 (configuration not stated)	10%	66%	90.2% (active)	7%	64%	82.5% (active)	22%	91% (active)	93.7% (active)	-8%	61%	62.6%	20%	82% (active)	94.3% (active)	-18%	71% (active)	89.1% (active)
O=C(CSc1cc[o+]cc1)c1cccc([N+](=O)[O-])c1	0%	49%	65.8%	2%	87% (active)	81.8% (active)	4%	86% (active)	68%	-5%	53%	78.5% (active)	4%	92% (active)	97.1% (active)	-3%	85% (active)	93.5% (active)
CC12CCC(=O)C=C1CCC1C2C(O)CC2(C)C(c3csc(N)n3)CCC12 (configuration not stated)	58%	98% (active)	98.8% (active)	17%	98% (active)	96.8% (active)	49%	97% (active)	98% (active)	23%	90% (active)	94.5% (active)	27%	97% (active)	96.8% (active)	38%	96% (active)	96% (active)
CCCCN(CCCC)CC(O)c1cc(-c2ccc(Cl)cc2)nc2cc(C)ccc12 (configuration not stated)	-5%	97% (active)	99.2% (active)	17%	98% (active)	99.2% (active)	11%	99% (active)	99.6% (active)	5%	97% (active)	96.2% (active)	6%	97% (active)	98.9% (active)	33%	98% (active)	99.1% (active)
CC(Cc1ccccc1)NN1CCOC(c2ccccc2)C1C (configuration not stated)	2%	66%	32.1%	-2%	56%	56.8%	0%	78% (active)	64.2%	-1%	16%	13.1%	9%	59%	46%	-3%	72% (active)	73% (active)
C[n+]1c(-c2ccc(/C=N\Nc3nnc(S)n3/N=C/c3ccc(-c4cn5ccccc5[n+]4C)cc3)cc2)cn2ccccc21	7%	98% (active)	94.5% (active)	-16%	96% (active)	92.9% (active)	3%	97% (active)	95.8% (active)	4%	94% (active)	92.1% (active)	29%	98% (active)	93% (active)	10%	97% (active)	96.8% (active)
CN(C)CCC(=O)c1ccco1	6%	85% (active)	86.1% (active)	13%	93% (active)	94% (active)	25%	87% (active)	93.3% (active)	10%	89% (active)	93.5% (active)	-3%	39%	70.2% (active)	13%	92% (active)	95.3% (active)
CSC(C=P(c1ccccc1)(c1ccccc1)c1ccccc1)=Nc1ccccc1	58%	98% (active)	96.8% (active)	22%	96% (active)	99% (active)	23%	98% (active)	95.5% (active)	3%	97% (active)	98.3% (active)	16%	97% (active)	98.2% (active)	15%	97% (active)	95.7% (active)
CN(C)C1=C(Cl)C(=O)c2ccccc2C1=O	12%	93% (active)	47.7%	14%	87% (active)	45.6%	14%	93% (active)	44.9%	11%	60%	34.8%	14%	96% (active)	82% (active)	15%	87% (active)	42.4%
CCC1CCC(CC)C1O (configuration not stated)	1%	6%	34.9%	0%	-3%	22.9%	2%	0%	26.8%	1%	4%	29.8%	1%	2%	78.7% (active)	-2%	2%	28.5%
c1c[n+](CCC2CCCCC2)ccn1	-15%	6%	89% (active)	-14%	-23%	97% (active)	-33%	-21%	94.3% (active)	-26%	10%	73.1% (active)	-6%	28%	63.7%	-28%	3%	69.5%
O=C(O)COc1c(Cl)c(Cl)c(Cl)c(Cl)c1Cl.[Cu+2]	28%	98% (active)	88% (active)	20%	99% (active)	93.7% (active)	42%	99% (active)	92.7% (active)	7%	99% (active)	86% (active)	9%	99% (active)	89.2% (active)	22%	99% (active)	86.3% (active)
CC(=O)N1CCCC2=C1CCCCCCCCCC2	-7%	4%	49.4%	-6%	-5%	27.9%	-3%	1%	70.6% (active)	3%	-9%	22.9%	-12%	-21%	29.2%	-6%	-2%	13.8%
COc1ccc2c(Cc3ccccc3)c3[n+](cc2c1OC)CCc1cc2c(cc1-3)OCO2	2%	98% (active)	98.8% (active)	8%	97% (active)	99.2% (active)	4%	99% (active)	99% (active)	-1%	98% (active)	98.2% (active)	12%	98% (active)	98.8% (active)	-4%	97% (active)	98.9% (active)
CNC(=O)c1cc(NC(=O)c2ccc(C(=O)Nc3cc(C(=O)NC)cc(C4=NCCN4)c3)cc2)cc(C2=NCCN2)c1	3%	-3%	98.8% (active)	11%	1%	99.6% (active)	-6%	-3%	99.3% (active)	0%	8%	92.8% (active)	5%	1%	98.7% (active)	2%	-19%	98.6% (active)
N#Cc1c([N+](=O)[O-])cc(C(F)(F)F)cc1[N+](=O)[O-]	92% (active)	99% (active)	99.5% (active)	63%	100% (active)	99.6% (active)	68%	100% (active)	99.5% (active)	82% (active)	99% (active)	99.2% (active)	92% (active)	100% (active)	99% (active)	92% (active)	99% (active)	99.3% (active)
[Pt].c1ccc(P(CCP(CCP(c2ccccc2)c2ccccc2)CCP(c2ccccc2)c2ccccc2)c2ccccc2)cc1	6%	83% (active)	71.2% (active)	36%	91% (active)	84.2% (active)	19%	89% (active)	80% (active)	6%	91% (active)	78% (active)	0%	92% (active)	80.2% (active)	17%	89% (active)	79% (active)
